# Reference: the supplement of paper PMC8728848
# This is one part of a sample in which the strongest signals are shown more often than they occur.
# Tests used:
# Test in all cases: glycan array binding signal (z-score within array); higher = stronger binding
# Details in all cases: glycan notation: IUPAC condensed, linker removed
# [1] = target: Fuc(a1-2)Gal(b1-4)GlcNAc(b1-2)[Fuc(a1-2)Gal(b1-4)GlcNAc(b1-4)]Man(a1-3)[Fuc(a1-2)Gal(b1-4)GlcNAc(b1-2)Man(a1-6)]Man(b1-4)GlcNAc(b1-4)GlcNAc
# Summary of the method: (§1)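 Glycan array data were curated from 3228 arrays in the Consortium for Functional Glycomics database and kept only where the protein sequence was available. Glycan names were converted to IUPAC-condensed notation, and columns mapping to the same glycan were averaged. The binding signal is a within-array Z-score, averaged across arrays of the same protein sequence at different concentrations or buffers and across linkers. Negative Z-scores can be read as non-binding.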
# [2] = target: Fuc(a1-2)Gal(b1-4)GlcNAc(b1-6)GalNAc
# Summary of the method: as §1
# [3] = target: Fuc(a1-2)Gal(b1-4)[Fuc(a1-3)]GlcNAc(b1-2)[Fuc(a1-2)Gal(b1-4)[Fuc(a1-3)]GlcNAc(b1-4)]Man(a1-3)[Fuc(a1-2)Gal(b1-4)[Fuc(a1-3)]GlcNAc(b1-2)Man(a1-6)]Man(b1-4)GlcNAc(b1-4)GlcNAc
# Summary of the method: as §1
# [4] = target: Fuc(a1-2)Gal(b1-4)[Fuc(a1-3)]GlcNAc(b1-3)Gal(b1-4)[Fuc(a1-3)]GlcNAc(b1-3)Gal(b1-4)[Fuc(a1-3)]GlcNAc
# Summary of the method: as §1
# [5] = target: Fuc(a1-2)Gal6S(b1-3)GlcNAc
# Summary of the method: as §1
# [6] = target: Fuc(a1-2)Gal6S(b1-4)Glc
# Summary of the method: as §1
# [7] = target: Fuc(a1-2)[Gal(a1-4)]Gal(b1-4)GlcNAc
# Summary of the method: as §1
# [8] = target: Fuc(a1-3)[Gal(b1-4)]GlcNAc
# Summary of the method: as §1
# [9] = target: Fuc(a1-3)[Gal(b1-4)]GlcNAc(b1-2)Man
# Summary of the method: as §1
# [10] = target: Gal(a1-3)Gal(b1-3)GlcNAc(b1-2)Man(a1-3)[Gal(a1-3)Gal(b1-3)GlcNAc(b1-2)Man(a1-6)]Man(b1-4)GlcNAc(b1-4)GlcNAc
# Summary of the method: as §1
# [11] = target: Gal(a1-3)Gal(b1-4)GlcNAc
# Summary of the method: as §1
# [12] = target: Gal(a1-3)Gal(b1-4)GlcNAc(b1-2)Man(a1-3)[Gal(a1-3)Gal(b1-4)GlcNAc(b1-2)Man(a1-6)]Man(b1-4)GlcNAc(b1-4)GlcNAc
# Summary of the method: as §1
# [13] = target: Gal(a1-3)Gal(b1-4)[Fuc(a1-3)]GlcNAc
# Summary of the method: as §1
# [14] = target: Gal(a1-3)[Gal(a1-4)]Gal(b1-4)GlcNAc
# Summary of the method: as §1
# [15] = target: Gal(a1-4)Gal(b1-3)GlcNAc(b1-2)Man(a1-3)[Gal(a1-4)Gal(b1-3)GlcNAc(b1-2)Man(a1-6)]Man(b1-4)GlcNAc(b1-4)GlcNAc
# Summary of the method: as §1
# [16] = target: Gal(a1-4)Gal(b1-4)GlcNAc
# Summary of the method: as §1
# [17] = target: Gal(a1-4)Gal(b1-4)GlcNAc(b1-2)Man(a1-3)[Gal(a1-4)Gal(b1-4)GlcNAc(b1-2)Man(a1-6)]Man(b1-4)GlcNAc(b1-4)GlcNAc
# Summary of the method: as §1
# [18] = target: Gal(a1-4)Gal(b1-4)GlcNAc(b1-3)Gal(b1-4)Glc
# Summary of the method: as §1
# [19] = target: Gal(a1-4)GlcNAc
# Summary of the method: as §1
# [20] = target: Gal(b1-3)Gal(b1-4)GlcNAc(b1-2)Man(a1-3)[Gal(b1-3)Gal(b1-4)GlcNAc(b1-2)Man(a1-6)]Man(b1-4)GlcNAc(b1-4)GlcNAc
# Summary of the method: as §1
# [21] = target: Gal(b1-3)GalNAc(b1-3)Gal(a1-4)Gal(b1-4)Glc
# Summary of the method: as §1
# [22] = target: Gal(b1-3)GlcNAc(b1-3)Gal(b1-4)Glc
# Summary of the method: as §1
# [23] = target: Gal(b1-4)GlcNAc(b1-2)Man(a1-6)[Man(a1-3)]Man(b1-4)GlcNAc(b1-4)GlcNAc
# Summary of the method: as §1
# [24] = target: Gal3S(b1-3)GlcNAc
# Summary of the method: as §1
# [25] = target: Gal3S(b1-3)[Fuc(a1-4)]GlcNAc
# Summary of the method: as §1
# [26] = target: GalNAc(b1-3)Gal(a1-4)Gal(b1-4)GlcNAc(b1-3)Gal(b1-4)Glc
# Summary of the method: as §1
# [27] = target: GalNAc(b1-4)GlcNAc
# Summary of the method: as §1
# [28] = target: GlcNAc(a1-4)Gal(b1-4)GlcNAc(b1-3)Gal(b1-4)Glc
# Summary of the method: as §1
# [29] = target: GlcNAc(a1-4)Gal(b1-4)GlcNAc(b1-3)Gal(b1-4)[Fuc(a1-3)]GlcNAc(b1-3)Gal(b1-4)[Fuc(a1-3)]GlcNAc
# Summary of the method: as §1
# [30] = target: GlcNAc(b1-2)Man(a1-3)[GlcNAc(b1-2)Man(a1-6)]Man(b1-4)GlcNAc(b1-4)[Fuc(a1-6)]GlcNAc
# Summary of the method: as §1
# [31] = target: GlcNAc(b1-2)[GlcNAc(b1-6)]Man(a1-6)[GlcNAc(b1-2)Man(a1-3)]Man(b1-4)GlcNAc(b1-4)[Fuc(a1-6)]GlcNAc
# Summary of the method: as §1
# [32] = target: GlcNAc(b1-3)Gal(b1-4)GlcNAc(b1-3)GalNAc
# Summary of the method: as §1
# [33] = target: GlcNAc(b1-3)[GlcNAc(b1-4)][GlcNAc(b1-6)]GlcNAc
# Summary of the method: as §1
# [34] = target: Man(a1-2)Man(a1-3)Man
# Summary of the method: as §1
# [35] = target: Neu5Ac(a2-3)Gal(b1-4)GlcNAc(b1-2)Man(a1-3)[GlcNAc(b1-4)][Neu5Ac(a2-3)Gal(b1-4)GlcNAc(b1-2)Man(a1-6)]Man(b1-4)GlcNAc(b1-4)GlcNAc
# Summary of the method: as §1
# [36] = target: Neu5Ac(a2-3)Gal(b1-4)GlcNAc(b1-3)Gal(b1-4)[Fuc(a1-3)]GlcNAc
# Summary of the method: as §1
# [37] = target: Neu5Ac(a2-3)[GalNAc(b1-4)]Gal(b1-4)Glc
# Summary of the method: as §1
# [38] = target: Neu5Ac(a2-6)Gal(b1-4)GlcNAc6S
# Summary of the method: as §1
# [39] = target: Neu5Gc(a2-8)Neu5Ac(a2-3)Gal(b1-4)GlcNAc
# Summary of the method: as §1
binder,measurement,setting,value
"PA-IL (Pseudomonas aeruginosa), Q05097 (protein) MAWKGEVLANNEAGQVTSIIYNPGDVITIVAAGWASYGPTQKWGPQGDREHPDQGLICHDAFCGALVMKIGNSGTIPVNTGLFRWVAPNNVQGAITLIYNDVPGTYGNNSGSFSVNIGKDQS",glycan array binding signal (z-score),[1],-0.197
same,glycan array binding signal (z-score),[2],-0.201
same,glycan array binding signal (z-score),[3],-0.185
same,glycan array binding signal (z-score),[4],-0.213
same,glycan array binding signal (z-score),[5],-0.225
same,glycan array binding signal (z-score),[6],-0.229
same,glycan array binding signal (z-score),[7],5.44
same,glycan array binding signal (z-score),[8],-0.224
same,glycan array binding signal (z-score),[9],-0.233
same,glycan array binding signal (z-score),[10],0.015
same,glycan array binding signal (z-score),[11],5.08
same,glycan array binding signal (z-score),[12],6.97
same,glycan array binding signal (z-score),[13],5.02
same,glycan array binding signal (z-score),[14],6.55
same,glycan array binding signal (z-score),[15],7.29
same,glycan array binding signal (z-score),[16],4.79
same,glycan array binding signal (z-score),[17],8.23
same,glycan array binding signal (z-score),[18],5.73
same,glycan array binding signal (z-score),[19],3.63
same,glycan array binding signal (z-score),[20],7.65
same,glycan array binding signal (z-score),[21],-0.228
same,glycan array binding signal (z-score),[22],-0.228
same,glycan array binding signal (z-score),[23],-0.237
same,glycan array binding signal (z-score),[24],-0.229
same,glycan array binding signal (z-score),[25],-0.225
same,glycan array binding signal (z-score),[26],-0.228
same,glycan array binding signal (z-score),[27],-0.236
same,glycan array binding signal (z-score),[28],-0.23
same,glycan array binding signal (z-score),[29],-0.203
same,glycan array binding signal (z-score),[30],-0.214
same,glycan array binding signal (z-score),[31],-0.217
same,glycan array binding signal (z-score),[32],-0.221
same,glycan array binding signal (z-score),[33],-0.228
same,glycan array binding signal (z-score),[34],-0.226
same,glycan array binding signal (z-score),[35],-0.244
same,glycan array binding signal (z-score),[36],-0.226
same,glycan array binding signal (z-score),[37],-0.226
same,glycan array binding signal (z-score),[38],-0.228
same,glycan array binding signal (z-score),[39],-0.245
